Reference: PubChem BioAssay AID1159580 (chemical genetic matrix, 2015)
The campaign covered roughly 5,500 compounds. About 2,000 (36%) were called active. Inconclusive results (about 18%) are left out. Cut-off read from the data, not from the text of the source: active = normalized growth mostly below about 0.91 (no sharp cut-off); inconclusive = no clear call, values can overlap the other calls; inactive = mostly above about 0.92. The list shows a part of the results.

Experiment: chemical genetic growth profiling, strain panel (AID 1159580);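 note: tested at 20 µM; growth read once vehicle control cultures reached saturation at 30 °C; 1 = growth at the plate median or of vehicle wells; lower values mean less growth of the strain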
Settings: growth OD

Measured: normalized growth

CCOC(=O)NNc1nncc2ccccc12
inactive: S. cerevisiae deletion strains, locus YJR066W, strain TOR1, hits give low values 0.978 | S. cerevisiae deletion strains, locus YJR075W, strain HOC1, hits give low values 0.997 | S. cerevisiae deletion strains, locus YKL009W, strain mrt4, hits give low values 0.986 | S. cerevisiae deletion strains, locus YKL068W, hits give low values 0.984 | S. cerevisiae deletion strains, locus YKL085W, strain MDH1 (second series), hits give low values 0.992 | S. cerevisiae deletion strains, locus YKL085W, strain MDH1, hits give low values 0.992 | S. cerevisiae deletion strains, locus YKL160W, strain elf1, hits give low values 1.02 | S. cerevisiae deletion strains, locus YKL190W, strain CNB1, hits give low values 0.998 | S. cerevisiae deletion strains, locus YKR001C, strain vps1, hits give low values 0.983 | S. cerevisiae deletion strains, locus YKR026C, strain gcn3, hits give low values 1.02 | S. cerevisiae deletion strains, locus YKR091W, strain srl3, hits give low values 1 | S. cerevisiae deletion strains, locus YLL001W, strain dnm1, hits give low values 0.986 | S. cerevisiae deletion strains, locus YLL026W, hits give low values 1 | S. cerevisiae deletion strains, locus YLL041C, strain sdh2, hits give low values 1.01 | S. cerevisiae deletion strains, locus YLR027C, strain aat2, hits give low values 1 | S. cerevisiae deletion strains, locus YLR039C, strain RIC1, hits give low values 1.03 | S. cerevisiae deletion strains, locus YLR058C, strain SHM2, hits give low values 0.992 | S. cerevisiae deletion strains, locus YLR102C, strain apc9, hits give low values 0.979 | S. cerevisiae deletion strains, locus YLR113W, strain HOG1, hits give low values 0.967 | S. cerevisiae deletion strains, locus YLR221C, strain rsa3, hits give low values 0.976 | S. cerevisiae deletion strains, locus YLR258W, strain gsy2, hits give low values 1.04 | S. cerevisiae deletion strains, locus YLR262C, strain YPT6 (second series), hits give low values 1.01 | S. cerevisiae deletion strains, locus YLR262C, strain YPT6, hits give low values 1.02 | S. cerevisiae deletion strains, locus YLR268W, strain sec22, hits give low values 0.968 | S. cerevisiae deletion strains, locus YLR320W, strain mms22, hits give low values 0.92 | S. cerevisiae deletion strains, locus YLR330W, strain CHS5, hits give low values 0.992 | S. cerevisiae deletion strains, locus YLR342W, strain FKS1 (second series), hits give low values 0.973 | S. cerevisiae deletion strains, locus YLR342W, strain FKS1, hits give low values 1.03 | S. cerevisiae deletion strains, locus YLR357W, strain rsc2, hits give low values 1.06 | S. cerevisiae deletion strains, locus YLR370C, strain arc18, hits give low values 1.02 | S. cerevisiae deletion strains, locus YLR371W, strain rom2, hits give low values 0.977 | S. cerevisiae deletion strains, locus YLR384C, strain iki3, hits give low values 0.989 | S. cerevisiae deletion strains, locus YLR418C, strain cdc73, hits give low values 0.957 | S. cerevisiae deletion strains, locus YML016C, strain PPZ1, hits give low values 0.991 | S. cerevisiae deletion strains, locus YML032C, strain rad52, hits give low values 0.97 | S. cerevisiae deletion strains, locus YML120C, strain ndi1, hits give low values 0.992 | S. cerevisiae deletion strains, locus YML124C, strain tub3, hits give low values 0.983 | S. cerevisiae deletion strains, locus YMR058W, strain fet3, hits give low values 1.01 | S. cerevisiae deletion strains, locus YMR078C, strain ctf18, hits give low values 0.983 | S. cerevisiae deletion strains, locus YMR125W, strain sto1, hits give low values 1.03 | S. cerevisiae deletion strains, locus YMR129W, hits give low values 0.988 | S. cerevisiae deletion strains, locus YMR205C, strain PFK2, hits give low values 0.993 | S. cerevisiae deletion strains, locus YMR223W, strain ubp8, hits give low values 0.972 | S. cerevisiae deletion strains, locus YMR231W, strain pep5, hits give low values 0.997 | S. cerevisiae deletion strains, locus YMR307W, strain GAS1, hits give low values 0.972 | S. cerevisiae deletion strains, locus YNL067W, strain RPL9B, hits give low values 1.01 | S. cerevisiae deletion strains, locus YNL071W, strain lat1, hits give low values 1.01 | S. cerevisiae deletion strains, locus YNL128W, strain TEP1, hits give low values 0.967 | S. cerevisiae deletion strains, locus YNL183C, strain NPR1, hits give low values 0.934 | S. cerevisiae deletion strains, locus YNL209W, strain ssb2, hits give low values 1.01 | S. cerevisiae deletion strains, locus YNL233W, strain BNI4, hits give low values 0.998 | S. cerevisiae deletion strains, locus YNL248C, strain rpa49, hits give low values 1.06 | S. cerevisiae deletion strains, locus YNL250W, strain rad50, hits give low values 0.995 | S. cerevisiae deletion strains, locus YNL271C, strain bni1, hits give low values 0.973 | S. cerevisiae deletion strains, locus YNL298W, strain CLA4, hits give low values 0.985 | S. cerevisiae deletion strains, locus YNL307C, strain MCK1, hits give low values 0.977 | S. cerevisiae deletion strains, locus YNL322C, strain KRE1 (second series), hits give low values 1.05 | S. cerevisiae deletion strains, locus YNL322C, strain KRE1, hits give low values 0.998 | S. cerevisiae deletion strains, locus YNR049C, strain mso1, hits give low values 1 | S. cerevisiae deletion strains, locus YNR052C, strain pop2, hits give low values 0.966 | S. cerevisiae deletion strains, locus YOL006C, strain TOP1, hits give low values 1.02 | S. cerevisiae deletion strains, locus YOL012C, strain htz1 1.25 | S. cerevisiae deletion strains, locus YOL147C, strain pex11, hits give low values 0.98 | S. cerevisiae deletion strains, locus YOR001W, strain rrp6, hits give low values 0.97 | S. cerevisiae deletion strains, locus YOR061W, strain CKA2, hits give low values 0.986 | S. cerevisiae deletion strains, locus YOR069W, strain VPS5, hits give low values 0.986 | S. cerevisiae deletion strains, locus YOR070C, strain gyp1, hits give low values 1.01 | S. cerevisiae deletion strains, locus YOR080W, strain dia2, hits give low values 1.02 | S. cerevisiae deletion strains, locus YOR083W, strain WHI5, hits give low values 0.99 | S. cerevisiae deletion strains, locus YOR106W, strain vam3, hits give low values 1.05 | S. cerevisiae deletion strains, locus YOR136W, strain idh2, hits give low values 0.981 | S. cerevisiae deletion strains, locus YOR144C, strain elg1, hits give low values 0.983 | S. cerevisiae deletion strains, locus YOR184W, strain ser1, hits give low values 0.98 | S. cerevisiae deletion strains, locus YOR231W, strain MKK1, hits give low values 0.952 | S. cerevisiae deletion strains, locus YOR265W, strain rbl2, hits give low values 0.992 | S. cerevisiae deletion strains, locus YOR270C, strain vph1, hits give low values 1.06 | S. cerevisiae deletion strains, locus YOR290C, strain snf2, hits give low values 1.05 | S. cerevisiae deletion strains, locus YOR316C, strain cot1, hits give low values 0.976 | S. cerevisiae deletion strains, locus YPL051W, strain arl3, hits give low values 1.02 | S. cerevisiae deletion strains, locus YPL055C, strain LGE1, hits give low values 1.04 | S. cerevisiae deletion strains, locus YPL078C, strain atp4, hits give low values 1.07 | S. cerevisiae deletion strains, locus YPL106C, strain sse1, hits give low values 1.04 | S. cerevisiae deletion strains, locus YPL240C, strain hsp82, hits give low values 1.01 | S. cerevisiae deletion strains, locus YPL241C, strain CIN2, hits give low values 0.993 | S. cerevisiae deletion strains, locus YPL256C, strain CLN2, hits give low values 0.955 | S. cerevisiae deletion strains, locus YPR119W, strain clb2, hits give low values 0.975 | S. cerevisiae deletion strains, locus YPR141C, strain kar3, hits give low values 0.973 | S. cerevisiae deletion strains, locus YPR163C, strain tif3, hits give low values 0.969 | S. cerevisiae deletion strains, locus YPR167C, strain met16, hits give low values 0.975 | S. cerevisiae deletion strains, strain wtn01, hits give low values 1.01 | S. cerevisiae strains, strain wild type, hits give low values 1
